In PubChem BioAssay (NCI):
This is part of a sample that, as a whole, favours compounds with a hit. Of some 79,000 tested, about 15% had one in any assay. Unmarked numbers belong to inactive results. Active and inactive are the calls of the source. No stated cut-off is given here; in the data, active means growth inhibition above about 70%; inactive means the rest.

Assays:
[1] = NCI Yeast Anticancer Drug Screen. Data for the rad50 strain (AID 155);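 further: 0% = growth of vehicle-only cultures of the same strain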; conditions: S. cerevisiae rad50 strain growth inhibition; at 50.0 µM; active compounds read high
Outline: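 Growth of the mutant yeast was measured after compound exposure and referenced to vehicle-treated cultures.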

[2] = NCI Yeast Anticancer Drug Screen. Data for the mec2-1 strain (AID 157); conditions: S. cerevisiae mec2-1 strain, at 50.0 µM, active compounds read high
Outline: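 Mutant yeast (mec2-1) grown with compound; growth inhibition relative to vehicle control reported.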

[3] = NCI Yeast Anticancer Drug Screen. Data for the sgs1 mgt1 strain (AID 161);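 further: 0% = growth of cultures given vehicle only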; conditions: S. cerevisiae sgs1 mgt1 strain, at 50.0 µM, active compounds read high
Outline: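 Yeast cells carrying a defined DNA-repair defect were exposed to test compounds. Growth inhibition was measured relative to vehicle-treated controls.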

[4] = NCI Yeast Anticancer Drug Screen. Data for the cln2 rad14 strain (AID 165);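 further: 0% = growth equal to vehicle treated cultures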; conditions: S. cerevisiae cln2 rad14 strain, at 50.0 µM, active compounds read high
Outline: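 Readout is yeast growth inhibition versus vehicle-treated controls, using a strain with cln2 and rad14 alterations exposed to compound.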

[5] = NCI Yeast Anticancer Drug Screen. Data for the bub3 strain (AID 167); conditions: S. cerevisiae bub3 mutant strain, at 50.0 µM, active compounds read high
Outline: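 Whole-cell yeast assay. The mutant strain was incubated with compounds, and growth inhibition was determined by comparison with vehicle-treated cells.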

[6] = NCI Yeast Anticancer Drug Screen. Data for the mlh1 rad18 strain (AID 175); conditions: S. cerevisiae mlh1 rad18 strain growth inhibition; at 50.0 µM; active compounds read high
Outline: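 Genetically defined yeast (DNA repair-deficient) exposed to compounds; growth inhibition determined relative to vehicle.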

SMILES	growth inhibition [1]	growth inhibition [2] [%]	growth inhibition [3]	growth inhibition [4] [%]	growth inhibition [5]	growth inhibition [6]
CCOC(=O)c1cc(N(CCCl)CCCl)ccc1OC(=O)CC	3.95%	-6.9	19.7%	-32.2	5.85%	30.1%
CCCCOP(=S)(Nc1ccccc1)OCCCC	91% (active)	40.7	81.8% (active)	42	73.5% (active)	82.2% (active)
CC1(CCl)COP(=O)(NN)OC1 (stereo not drawn)	3.95%	-3.15	-3.85%	-28.7	12%	5.35%
O=C(Nc1ccc(O)cc1)c1c(O)[nH]c(=S)[nH]c1=O	-11.7%	-13.1	6.25%	-56.5	1.7%	4.65%
CCCCC1(C(C)C)C(=O)NC(=O)N(C)C1=O (stereo not drawn)	-5.55%	8.9	5.15%	-12.7	5.75%	5.3%
c1cc[c]([Sn]2([c]3ccccc3)[O]CCNCC[O]2)cc1	-13.1%	-14.4	10.4%	-14.9	-48.7%	-74.4%
CCOP(=O)(OCC)/C(C#N)=C(\C)c1ccco1	-26.4%	-28.9	-15.3%	-18.4	-11.6%	-1.2%
Nc1ncnc(N)n1	-7.3%	-17.1	13.3%	-28.8	-2.2%	-9.65%
